Test results: PubChem BioAssay (Tox21)
Where “and” joins values, the source holds several entries; their conditions need not be identical. Equal entries are not always repeated. Results filed as inconclusive are left out. Entries that show only a call come without a potency. Where a structure was tested more than once in an assay, its records may differ in their call. Calls of active or inactive are those of the source. Unless noted, calls come from the whole dose curve.

Legend:
[1] = Nuclear factor erythroid 2-related factor 2/antioxidant responsive element (Nrf2/ARE) small molecule agonists: qHTS cell viability counter screen in human keratinocytes (AID 1919968; active = well fitted curve in the direction sought with a large enough effect in the repeat runs; an effect the other way counts as inactive or inconclusive; note: nearly all actives have a fitted effect of over 55% in size; note: potency is the fitted concentration of half-maximal effect)
Summary of the method: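 In human HaCaT keratinocytes stably expressing an ARE-driven luciferase, compound exposure lasted 23 h at 37 C under 5% CO2. Viable cells are quantified with a protease-based fluorogenic reagent (CellTiter-Fluor) read 1 h after addition.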

[2] = Nuclear factor erythroid 2-related factor 2/antioxidant responsive element (Nrf2/ARE) small molecule agonists: luciferase reporter gene qHTS assay in human keratinocytes (AID 1919969); note: nearly all actives have a fitted effect of over 35% in size; note: potency is the fitted concentration of half-maximal effect
[3] = molecular target: Gonadotropin-releasing hormone receptor (Homo sapiens) (UniProt P30968); test: Human gonadotropin-releasing hormone receptor (GnRHR) small molecule agonists, calcium flux assay in GnRHR-HEK293 cells (AID 1920063); note: nearly all actives have a fitted effect of over 35% in size
Summary of the method: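 Intracellular calcium rise is the read-out: engineered human GnRHR HEK293 cells, dye-loaded, are exposed to DMSO-dissolved compounds and fluorescence at Ex/Em 480/540 is tracked for 3 min.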

[4] = molecular target: KiSS-1 receptor (Homo sapiens) (UniProt Q969F8); test: Human kisspeptin (KISS1R) small molecule agonists, calcium flux assay in KISS1R-HEK293 cells (AID 1920064; active = well fitted curve in the direction sought with a large enough effect in the repeat runs; an effect the other way counts as inactive or inconclusive)
Summary of the method: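 Concentration-response testing used 15 concentrations in triplicate on human KISS1R-expressing HEK293 cells. Calcium-dependent fluorescence (Ex/Em 480/540) was followed kinetically for 3 min after compound transfer.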

[5] = G protein-coupled receptor (GPCR) small molecule agonists, calcium flux assay: HEK293 wild type cell line counter screen (AID 1920065)
Summary of the method: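 Fluorescence intensity signals activation. After overnight (18 h) culture and a 1 h calcium dye load at 37 C, compounds are added by pin tool and the plate read at 480/540 nm for 3 min in 1 s steps.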

[6] = p53 small molecule agonists, cell-based qHTS assay with human liver microsomes: qHTS cell viability counter screen (AID 1963579); note: nearly all actives have a fitted effect of over 45% in size
Summary of the method: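 Luminescent CellTiter-Glo read-out, 30 min at room temperature, gauged cytotoxicity in p53RE-bla cells exposed 16 h at 37 C to DMSO-dissolved compounds with metabolic activation by human liver microsomes and NADPH, each 0.5 mg/mL final.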

[7] = p53 small molecule agonists, cell-based qHTS assay with rat liver microsomes: qHTS cell viability counter screen (AID 1963580); note: nearly all actives have a fitted effect of over 45% in size
Summary of the method: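 Counter screen for cytotoxicity under metabolic activation: rat liver microsomes and NADPH, 0.5 mg/mL final each, added with compounds to p53RE-bla HCT-116 cells; 16 h at 37 C, then ATP luminescence read.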

[8] = p53 small molecule agonists, cell-based qHTS assay: qHTS cell viability counter screen (AID 1963581); note: nearly all actives have a fitted effect of over 45% in size
Summary of the method: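 Luminescence from CellTiter-Glo, reflecting ATP content, serves as the cytotoxicity measure; it is taken after the 2 h reporter substrate step in HCT-116 p53RE-bla cells dosed for 16 h at 37 C.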

[9] = p53 small molecule agonists, cell-based qHTS assay (AID 1963582; active = well fitted activation curve with a large enough effect in the signal ratio in the repeat runs, not every such curve was filed as active; the % refers to the signal ratio)
Summary of the method: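 After plating, p53RE-bla cells sat 5 h in the incubator; compounds or DMSO vehicle were pinned in; a 16 h incubation at 37 C followed; FRET substrate was added and, 2 h later at RT, fluorescence was measured.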

[10] = cAMP Responsive Elements (CRE) small molecule agonists, cell-based qHTS assay (AID 1963590)
Summary of the method: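 Compound exposure lasted 3 h at 37 C/5% CO2 in CRE-bla HEK 293T cells grown in assay medium with 10% dialyzed FBS and 25 mM HEPES. Reporter signal came from LiveBLAzer B/G FRET substrate, 2 h, room temperature.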

[11] = molecular target: Beta-2 adrenergic receptor (Homo sapiens) (UniProt P07550); test: Adrenergic beta2 receptor (ADRB2) small molecule antagonists, cell-based qHTS assay (AID 1963592); note: series mostly up to about 92 µM; nearly all actives have a fitted effect of over 50% in size
Summary of the method: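 Assay format: CHO-ADRB2 cells, 18-20hr seeding at 37C/5% CO2, then compound plus 1nM isoproterenol agonist mix for 0.5hr RT. Homogeneous time-resolved fluorescence cAMP detection after 1hr, expressed as 665/615 nm ratio.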

[12] = molecular target: Beta-2 adrenergic receptor (Homo sapiens) (UniProt P07550); test: Adrenergic beta2 receptor (ADRB2) small molecule agonists, cell-based qHTS assay (AID 1963593);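 note: CHO cells stably overexpressing human ADRB2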
Summary of the method: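 CHO cells stably over-expressing ADRB2 were plated overnight at 37C, then dosed with compounds plus a stimulation mix containing 100uM IBMX and 25uM Ro-20-1724 for 0.5hr at room temperature. cAMP was measured by HTRF competition, 1hr.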

[13] = molecular target: D(2) dopamine receptor (Homo sapiens) (UniProt P14416); test: Dopamine D2 receptor (DRD2) small molecule agonists, cell-based qHTS assay (AID 1963594); note: nearly all actives have a fitted effect of over 35% in size
Summary of the method: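 HEK293 cells stably expressing DRD2 were cultured 24 h at 37 C, then given Ro20-1724 (0.1 mM final) and compounds for 10 min at room temperature. NKH477 (200nM) was then added for 30 min. cAMP was read by HTRF.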

[14] = molecular target: D(2) dopamine receptor (Homo sapiens) (UniProt P14416); test: Dopamine D2 receptor (DRD2) small molecule antagonists, cell-based qHTS assay (AID 1963595; active = well fitted inhibition curve with a large enough effect in the signal ratio in the repeat runs, with a control signal flat; the % refers to the signal ratio)
Summary of the method: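 Readout: HTRF cAMP, cAMP-d2 competing with cellular cAMP for anti-cAMP cryptate, read after 1 h. Cells: DRD2-HEK293. Conditions: 0.1 mM Ro20-1724, 12 nM quinpirole, 200 nM NKH477, 30 min RT.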

[15] = p53 small molecule agonists, cell-based qHTS assay with rat liver microsomes (AID 1963578)
Summary of the method: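 Rat liver microsome activation: microsomes 0.5 mg/mL, NADPH 0.5 mg/mL final; p53RE-bla cells, 16 h 37 C; LiveBLAzer readout, 2 h RT dark.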

[16] = molecular target: 5-hydroxytryptamine receptor 2A (Homo sapiens) (UniProt P28223); test: 5-hydroxytryptamine receptor 2A (HTR2A) small molecule antagonists, cell-based qHTS assay (AID 1963586); note: nearly all actives have a fitted effect of over 45% in size; note: potency is the fitted concentration of half-maximal effect
Summary of the method: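 CHO cells stably expressing human HTR2A were plated for 18 h at 37 C, then loaded with calcium dye for 1 h. Compounds were preincubated 5 min at room temperature before DOI (4 nM solution) was added. Kinetic fluorescence was read for 3 min.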

[17] = molecular target: 5-hydroxytryptamine receptor 2A (Homo sapiens) (UniProt P28223); test: 5-hydroxytryptamine receptor 2A (HTR2A) small molecule agonists, cell-based qHTS assay (AID 1963587); note: nearly all actives have a fitted effect of over 30% in size
Summary of the method: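 HTR2A-CHO cells, plated 18 h at 37 C/5% CO2, dye-loaded 1 h at 37 C; compounds in DMSO added by pin tool (agonist mode). Intracellular calcium flux read as kinetic fluorescence on FDSS over 2 min at 1 s intervals.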

[18] = molecular target: Muscarinic acetylcholine receptor M1 (Homo sapiens) (UniProt P11229); test: Cholinergic receptor muscarinic 1 (CHRM1) small molecule antagonists, cell-based qHTS assay (AID 1963588); note: nearly all actives have a fitted effect of over 40% in size
Summary of the method: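 Compounds were tested at 15 concentrations in three independent runs. Dye-loaded CHRM1-CHO cells were exposed 5 min at room temperature before stimulation by acetylcholine added at 50nM. Intracellular calcium was read kinetically on FDSS for 3 min.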

[19] = cAMP Responsive Elements (CRE) small molecule antagonists, cell-based qHTS assay (AID 1963591; active = well fitted inhibition curve with a large enough effect in the signal ratio in the repeat runs, not every such curve was filed as active; the % refers to the signal ratio)
Summary of the method: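 Stimulation used NKH477 at a final 0.25 uM for 3 h in compound-treated CRE-bla HEK293T cells, seeded 18 h beforehand. Reporter activity was measured with LiveBLAzer B/G FRET substrate after 2 h at room temperature.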

[20] = molecular target: Muscarinic acetylcholine receptor M1 (Homo sapiens) (UniProt P11229); test: Cholinergic receptor muscarinic 1 (CHRM1) small molecule agonists, cell-based qHTS assay (AID 1963589); note: nearly all actives have a fitted effect of over 35% in size
Summary of the method: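 Fluorescent calcium dye reports M1 activation in stably transfected CHO cells. Compounds, 15 concentrations, added after 1 h dye loading at 37 C; kinetic reading at 1 sec intervals.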

Sequence of Beta-2 adrenergic receptor (Homo sapiens) (P07550 whole entry, looked up): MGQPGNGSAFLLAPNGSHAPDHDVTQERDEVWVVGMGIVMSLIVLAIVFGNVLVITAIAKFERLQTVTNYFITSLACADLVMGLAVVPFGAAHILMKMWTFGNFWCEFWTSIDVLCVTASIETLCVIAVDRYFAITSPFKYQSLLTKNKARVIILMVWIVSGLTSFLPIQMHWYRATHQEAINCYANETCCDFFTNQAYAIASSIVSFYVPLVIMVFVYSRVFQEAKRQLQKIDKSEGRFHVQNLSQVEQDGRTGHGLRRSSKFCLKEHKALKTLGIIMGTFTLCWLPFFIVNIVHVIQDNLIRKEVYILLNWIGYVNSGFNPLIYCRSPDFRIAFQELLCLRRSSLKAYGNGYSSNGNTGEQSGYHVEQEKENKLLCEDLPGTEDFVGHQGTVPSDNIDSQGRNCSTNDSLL
Sequence of 5-hydroxytryptamine receptor 2A (Homo sapiens) (P28223 whole entry, looked up): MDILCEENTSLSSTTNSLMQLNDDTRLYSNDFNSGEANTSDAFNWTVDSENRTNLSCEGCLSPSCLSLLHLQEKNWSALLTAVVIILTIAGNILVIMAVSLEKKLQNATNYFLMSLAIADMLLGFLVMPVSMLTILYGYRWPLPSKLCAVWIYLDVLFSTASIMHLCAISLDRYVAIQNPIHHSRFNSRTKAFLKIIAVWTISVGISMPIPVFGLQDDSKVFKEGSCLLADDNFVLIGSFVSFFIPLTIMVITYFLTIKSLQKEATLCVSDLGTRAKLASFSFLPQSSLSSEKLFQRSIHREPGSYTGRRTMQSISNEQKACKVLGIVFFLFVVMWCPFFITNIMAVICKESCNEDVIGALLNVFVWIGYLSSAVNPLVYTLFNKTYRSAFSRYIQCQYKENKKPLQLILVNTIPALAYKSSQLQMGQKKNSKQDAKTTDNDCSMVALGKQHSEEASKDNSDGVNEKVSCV
Sequence of Muscarinic acetylcholine receptor M1 (Homo sapiens) (P11229 whole entry, looked up): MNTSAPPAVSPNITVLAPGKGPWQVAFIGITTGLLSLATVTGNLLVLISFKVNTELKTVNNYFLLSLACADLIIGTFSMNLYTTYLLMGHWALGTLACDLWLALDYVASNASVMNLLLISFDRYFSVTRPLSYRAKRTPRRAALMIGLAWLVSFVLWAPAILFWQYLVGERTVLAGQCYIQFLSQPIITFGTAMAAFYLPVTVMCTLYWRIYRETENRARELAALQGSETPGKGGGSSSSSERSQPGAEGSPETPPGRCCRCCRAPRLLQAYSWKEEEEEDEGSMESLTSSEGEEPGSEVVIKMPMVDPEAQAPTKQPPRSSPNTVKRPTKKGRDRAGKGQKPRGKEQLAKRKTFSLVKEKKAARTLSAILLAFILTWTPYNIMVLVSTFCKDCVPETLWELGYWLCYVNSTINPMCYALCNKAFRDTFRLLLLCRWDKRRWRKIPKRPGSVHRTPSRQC
Sequence of KiSS-1 receptor (Homo sapiens) (Q969F8 whole entry, looked up): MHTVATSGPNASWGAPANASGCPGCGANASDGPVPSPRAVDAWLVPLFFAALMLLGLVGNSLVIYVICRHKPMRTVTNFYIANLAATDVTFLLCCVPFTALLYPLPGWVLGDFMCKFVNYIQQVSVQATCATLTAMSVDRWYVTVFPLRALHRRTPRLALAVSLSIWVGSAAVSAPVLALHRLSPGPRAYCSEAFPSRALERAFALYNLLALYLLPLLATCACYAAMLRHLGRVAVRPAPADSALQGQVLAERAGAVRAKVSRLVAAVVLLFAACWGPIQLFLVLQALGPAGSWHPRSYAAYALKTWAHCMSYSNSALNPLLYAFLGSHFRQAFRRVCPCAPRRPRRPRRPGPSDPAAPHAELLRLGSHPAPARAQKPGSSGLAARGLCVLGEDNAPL
Sequence of Gonadotropin-releasing hormone receptor (Homo sapiens) (P30968 whole entry, looked up): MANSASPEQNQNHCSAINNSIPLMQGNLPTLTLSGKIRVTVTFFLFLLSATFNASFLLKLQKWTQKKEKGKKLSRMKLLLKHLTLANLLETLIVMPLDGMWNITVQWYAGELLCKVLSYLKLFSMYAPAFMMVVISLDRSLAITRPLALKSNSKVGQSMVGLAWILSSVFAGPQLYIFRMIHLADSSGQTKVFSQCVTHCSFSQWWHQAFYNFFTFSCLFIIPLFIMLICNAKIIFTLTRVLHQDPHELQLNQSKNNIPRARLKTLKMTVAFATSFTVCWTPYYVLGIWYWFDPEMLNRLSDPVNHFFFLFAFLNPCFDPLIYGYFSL
Sequence of D(2) dopamine receptor (Homo sapiens) (P14416 whole entry, looked up): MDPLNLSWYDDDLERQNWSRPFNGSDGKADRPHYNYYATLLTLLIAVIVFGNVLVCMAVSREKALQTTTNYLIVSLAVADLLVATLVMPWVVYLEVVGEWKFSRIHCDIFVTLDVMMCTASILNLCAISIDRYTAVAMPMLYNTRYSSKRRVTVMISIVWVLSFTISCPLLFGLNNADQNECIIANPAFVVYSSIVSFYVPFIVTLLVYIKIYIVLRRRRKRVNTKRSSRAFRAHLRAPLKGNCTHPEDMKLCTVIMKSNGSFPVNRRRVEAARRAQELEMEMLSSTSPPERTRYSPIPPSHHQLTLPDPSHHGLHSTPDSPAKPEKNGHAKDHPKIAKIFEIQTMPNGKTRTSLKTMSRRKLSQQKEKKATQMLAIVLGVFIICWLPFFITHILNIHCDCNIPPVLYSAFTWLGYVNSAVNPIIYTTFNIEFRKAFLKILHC

Compound	Potency [1]	Potency [2]	Potency [3]	Potency [4]	Potency [5]	Potency [6]	Potency [7]	Potency [8]	Potency [9]	Potency [10]	Potency [11]	Potency [12]	Potency [13]	Potency [14]	Potency [15]	Potency [16]	Potency [17]	Potency [18]	Potency [19]	Potency [20]
O=C(O)c1ccccc1	inactive	inactive	inactive	inactive	inactive	inactive	inactive	inactive	inactive	inactive	inactive	inactive	inactive	inactive	–	–	–	–	–	–
Nc1ccc(O)c(C(=O)O)c1	inactive	inactive	inactive	inactive	–	inactive	inactive	inactive	inactive	inactive	inactive	–	inactive	inactive	inactive	inactive	inactive	inactive	inactive	–
O=C(O)/C=C\C(=O)O	inactive	inactive	inactive	inactive	inactive	–	–	–	–	inactive	inactive	inactive	inactive	inactive	–	27.5 µM (active) and 3.75 µM (active) and inactive	inactive	inactive	inactive	inactive
Oc1ccc(O)cc1	inactive	60.8 µM (active) and 61.1 µM (active) and 21.1 µM (active)	inactive	inactive	–	inactive	–	inactive	inactive	–	inactive	inactive	–	–	inactive	inactive	inactive	inactive	–	inactive
CCCC(CCC)C(=O)O	inactive	inactive	inactive	inactive	inactive	–	–	–	–	inactive	inactive	inactive	inactive	inactive	–	–	–	–	inactive	–
CC(O)(P(=O)(O)O)P(=O)(O)O	inactive	inactive	inactive	inactive	inactive	inactive	–	inactive	–	inactive	inactive	inactive	inactive	inactive	–	–	–	–	inactive	–
O=c1oc(=O)c2cc3c(=O)oc(=O)c3cc12	inactive	inactive	inactive	inactive	–	inactive	inactive	inactive	–	inactive	inactive	–	inactive	inactive	–	inactive	inactive	inactive	inactive	inactive
Nc1nc(=S)c2[nH]cnc2[nH]1	66.8 µM (active) and inactive	inactive	inactive	inactive	inactive	inactive	inactive	–	–	inactive	inactive	inactive	inactive	inactive	–	–	–	–	inactive	–
NNc1ccc(C(=O)O)cc1	inactive	22 µM (active) and 30.9 µM (active)	inactive	inactive	–	inactive	inactive	inactive	inactive	inactive	inactive	–	inactive	inactive	inactive	–	inactive	inactive	inactive	inactive
NS(=O)(=O)c1cc(C(=O)O)c(NCc2ccco2)cc1Cl	inactive	inactive	inactive	inactive	inactive	–	–	–	–	inactive	inactive	–	inactive	inactive	–	–	–	–	inactive	–
CCCCCCCCC(=O)O	inactive	inactive	inactive	inactive	–	inactive	inactive	inactive	inactive	–	inactive	inactive	inactive	inactive	inactive	inactive	inactive	inactive	inactive	inactive
CC(=O)CCC(=O)O	inactive	inactive	inactive	inactive	–	inactive	inactive	inactive	–	inactive	inactive	inactive	–	inactive	–	inactive	inactive	inactive	inactive	inactive
O=C(C1CCCCC1)N1CC(=O)N2CCc3ccccc3C2C1 (stereo unspecified)	inactive	inactive	inactive	inactive	inactive	–	–	–	–	–	inactive	–	inactive	inactive	–	–	–	–	–	–
CCn1cc(C(=O)O)c(=O)c2ccc(C)nc21	inactive	inactive	inactive	inactive	inactive	–	–	inactive	–	–	inactive	inactive	inactive	inactive	–	inactive and 3.34 µM (active)	inactive	inactive	–	inactive
O=C(O)[C@H](O)[C@@H](O)[C@H](O)[C@H](O)CO	inactive	inactive	inactive	inactive	–	inactive	inactive	inactive	–	inactive	inactive	–	inactive	–	–	inactive	inactive	inactive	inactive	inactive
